Test results as given in PubChem BioAssay AID1159580 (chemical genetic matrix, 2015).
Screen size: about 5,500 compounds; about 2,000 (36%) were called active. Another 18% or so got no clear call; they are omitted. Rule as the data show it: active = normalized growth mostly below about 0.91 (no sharp cut-off); inconclusive = no clear call, values can overlap the other calls; inactive = mostly above about 0.92. Some of the results follow.

Experiment: chemical genetic growth profiling, strain panel (AID 1159580);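 also: tested at 20 µM; growth read once vehicle control cultures reached saturation at 30 °C; 1 = growth at the plate median or of vehicle wells; lower values mean less growth of the strain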
Settings: S. cerevisiae deletion strains, growth OD

Measured: normalized growth

C=CCc1ccc(OC)cc1
inactive: locus YAL021C, strain ccr4, hits give low values 0.982 | locus YAL026C, strain drs2, hits give low values 1.03 | locus YAL030W, strain snc1, hits give low values 1 | locus YBL061C, strain skt5, hits give low values 1.01 | locus YBR009C, strain hhf1, hits give low values 1.01 | locus YBR023C, strain chs3, hits give low values 1.01 | locus YBR171W, strain sec66, hits give low values 1.01 | locus YBR231C, strain swc5, hits give low values 1.02 | locus YBR279W, strain paf1, hits give low values 0.995 | locus YCL011C, strain gbp2, hits give low values 0.988 | locus YCL016C, strain dcc1, hits give low values 1 | locus YCL069W, strain vba3, hits give low values 0.999 | locus YCR088W, strain abp1, hits give low values 1.01 | locus YDL005C, strain med2, hits give low values 1.02 | locus YDL040C, strain nat1, hits give low values 0.999 | locus YDR001C, strain nth1, hits give low values 1 | locus YDR069C, strain doa4, hits give low values 1.01 | locus YDR137W, strain rgp1, hits give low values 0.994 | locus YDR159W, strain sac3, hits give low values 1.06 | locus YDR195W, strain ref2 1 | locus YDR297W, strain sur2, hits give low values 1.04 | locus YDR334W, strain swr1, hits give low values 1.01 | locus YDR335W, strain msn5, hits give low values 0.996 | locus YDR392W, strain spt3, hits give low values 0.919 | locus YEL003W, strain gim4, hits give low values 1.01 | locus YEL037C, strain rad23, hits give low values 1.01 | locus YEL061C, strain CIN8 (second series), hits give low values 0.995 | locus YER015W, strain faa2, hits give low values 1.01 | locus YER016W, strain bim1, hits give low values 1.01 | locus YER111C, strain swi4, hits give low values 1 | locus YER155C, strain BEM2 (second series), hits give low values 1.04 | locus YFR010W, strain ubp6, hits give low values 1.03 | locus YGL167C, strain pmr1, hits give low values 1.01 | locus YGL173C, strain kem1, hits give low values 1.03 | locus YGL227W, strain vid30, hits give low values 1.01 | locus YGL240W, strain doc1, hits give low values 1.02 | locus YGL253W, strain hxk2, hits give low values 1.02 | locus YHR013C, strain ard1, hits give low values 1.01 | locus YHR027C, strain rpn1, hits give low values 1.01 | locus YHR030C, strain SLT2, hits give low values 1 | locus YHR079C, strain IRE1, hits give low values 0.989 | locus YHR142W, strain chs7, hits give low values 0.992 | locus YJL092W, strain hpr5, hits give low values 1.01 | locus YJL095W, strain BCK1 (second series), hits give low values 1.01 | locus YJL095W, strain BCK1, hits give low values 0.995 | locus YJL115W, strain asf1, hits give low values 1.01 | locus YJL129C, strain trk1, hits give low values 1.03 | locus YJL154C, strain vps35, hits give low values 1 | locus YJL164C, strain tpk1, hits give low values 0.98 | locus YJL166W, strain qcr8, hits give low values 1.01 | locus YJL187C, strain SWE1, hits give low values 0.997 | locus YJR066W, strain TOR1, hits give low values 0.939 | locus YKL160W, strain elf1, hits give low values 0.979 | locus YKR026C, strain gcn3, hits give low values 1.01 | locus YKR091W, strain srl3, hits give low values 1 | locus YLL001W, strain dnm1, hits give low values 0.996 | locus YLL026W, hits give low values 1.02 | locus YLL041C, strain sdh2, hits give low values 1 | locus YLR027C, strain aat2, hits give low values 1.02 | locus YLR113W, strain HOG1, hits give low values 0.992 | locus YLR221C, strain rsa3, hits give low values 1.03 | locus YLR258W, strain gsy2, hits give low values 0.999 | locus YLR262C, strain YPT6 (second series), hits give low values 0.992 | locus YLR320W, strain mms22, hits give low values 1.03 | locus YLR342W, strain FKS1, hits give low values 1.01 | locus YLR357W, strain rsc2, hits give low values 1.01 | locus YLR370C, strain arc18, hits give low values 0.995 | locus YLR384C, strain iki3, hits give low values 1.01 | locus YML120C, strain ndi1, hits give low values 0.986 | locus YMR058W, strain fet3, hits give low values 1.02 | locus YMR125W, strain sto1, hits give low values 0.967 | locus YMR129W, hits give low values 1.02 | locus YMR205C, strain PFK2, hits give low values 0.999 | locus YMR231W, strain pep5, hits give low values 1.01 | locus YNL071W, strain lat1, hits give low values 0.991 | locus YNL183C, strain NPR1, hits give low values 0.909 | locus YNL209W, strain ssb2, hits give low values 0.992 | locus YNL248C, strain rpa49, hits give low values 0.952 | locus YNL322C, strain KRE1 (second series), hits give low values 1 | locus YNR049C, strain mso1, hits give low values 1 | locus YOR001W, strain rrp6, hits give low values 1.02 | locus YOR070C, strain gyp1, hits give low values 1.02 | locus YOR080W, strain dia2, hits give low values 1.02 | locus YOR083W, strain WHI5, hits give low values 0.974 | locus YOR106W, strain vam3, hits give low values 0.988 | locus YOR231W, strain MKK1, hits give low values 1 | locus YOR265W, strain rbl2, hits give low values 1 | locus YOR270C, strain vph1, hits give low values 1.04 | locus YOR290C, strain snf2, hits give low values 0.956 | locus YPL051W, strain arl3, hits give low values 1.01 | locus YPL078C, strain atp4, hits give low values 0.96 | locus YPL106C, strain sse1, hits give low values 1 | locus YPL240C, strain hsp82, hits give low values 1.02 | locus YPL256C, strain CLN2, hits give low values 1
